From PubChem BioAssay AID1159580 (chemical genetic matrix, 2015)
The campaign covered roughly 5,500 compounds. About 2,000 (36%) were called active. About 18% were inconclusive and are not listed. Rule as the data show it: active = normalized growth mostly below about 0.91 (no sharp cut-off); inconclusive = no clear call, values can overlap the other calls; inactive = mostly above about 0.92. This is one part of the list.

Experiment: chemical genetic growth profiling, strain panel (AID 1159580);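 also: tested at 20 µM; growth read once vehicle control cultures reached saturation at 30 °C; 1 = growth at the plate median or of vehicle wells; lower values mean less growth of the strain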
Conditions: growth OD

Measured: normalized growth

CCOc1ccc(Cc2nccc3cc(OCC)c(OCC)cc23)cc1OCC
inactive: S. cerevisiae deletion strains, locus YJR075W, strain HOC1, hits give low values 0.92 | S. cerevisiae deletion strains, locus YKL009W, strain mrt4, hits give low values 0.969 | S. cerevisiae deletion strains, locus YKL068W, hits give low values 0.986 | S. cerevisiae deletion strains, locus YKL085W, strain MDH1 (second series), hits give low values 0.985 | S. cerevisiae deletion strains, locus YKL085W, strain MDH1, hits give low values 0.985 | S. cerevisiae deletion strains, locus YKL160W, strain elf1, hits give low values 0.98 | S. cerevisiae deletion strains, locus YKL190W, strain CNB1, hits give low values 0.98 | S. cerevisiae deletion strains, locus YKR026C, strain gcn3, hits give low values 0.975 | S. cerevisiae deletion strains, locus YKR091W, strain srl3, hits give low values 0.979 | S. cerevisiae deletion strains, locus YLL001W, strain dnm1, hits give low values 0.96 | S. cerevisiae deletion strains, locus YLL026W, hits give low values 0.984 | S. cerevisiae deletion strains, locus YLL041C, strain sdh2, hits give low values 0.975 | S. cerevisiae deletion strains, locus YLR027C, strain aat2, hits give low values 0.97 | S. cerevisiae deletion strains, locus YLR039C, strain RIC1, hits give low values 0.878 | S. cerevisiae deletion strains, locus YLR058C, strain SHM2, hits give low values 0.949 | S. cerevisiae deletion strains, locus YLR102C, strain apc9, hits give low values 0.978 | S. cerevisiae deletion strains, locus YLR113W, strain HOG1, hits give low values 1.02 | S. cerevisiae deletion strains, locus YLR221C, strain rsa3, hits give low values 0.982 | S. cerevisiae deletion strains, locus YLR258W, strain gsy2, hits give low values 0.968 | S. cerevisiae deletion strains, locus YLR262C, strain YPT6 (second series), hits give low values 0.871 | S. cerevisiae deletion strains, locus YLR262C, strain YPT6, hits give low values 0.861 | S. cerevisiae deletion strains, locus YLR320W, strain mms22, hits give low values 0.949 | S. cerevisiae deletion strains, locus YLR330W, strain CHS5, hits give low values 0.979 | S. cerevisiae deletion strains, locus YLR342W, strain FKS1 (second series), hits give low values 0.901 | S. cerevisiae deletion strains, locus YLR342W, strain FKS1, hits give low values 0.963 | S. cerevisiae deletion strains, locus YLR357W, strain rsc2, hits give low values 0.899 | S. cerevisiae deletion strains, locus YLR370C, strain arc18, hits give low values 0.977 | S. cerevisiae deletion strains, locus YLR371W, strain rom2, hits give low values 0.966 | S. cerevisiae deletion strains, locus YLR384C, strain iki3, hits give low values 0.989 | S. cerevisiae deletion strains, locus YML016C, strain PPZ1, hits give low values 0.973 | S. cerevisiae deletion strains, locus YML032C, strain rad52, hits give low values 0.943 | S. cerevisiae deletion strains, locus YML120C, strain ndi1, hits give low values 0.965 | S. cerevisiae deletion strains, locus YML124C, strain tub3, hits give low values 0.979 | S. cerevisiae deletion strains, locus YMR058W, strain fet3, hits give low values 0.967 | S. cerevisiae deletion strains, locus YMR078C, strain ctf18, hits give low values 0.957 | S. cerevisiae deletion strains, locus YMR125W, strain sto1, hits give low values 1.01 | S. cerevisiae deletion strains, locus YMR129W, hits give low values 0.984 | S. cerevisiae deletion strains, locus YMR205C, strain PFK2, hits give low values 0.938 | S. cerevisiae deletion strains, locus YMR223W, strain ubp8, hits give low values 0.971 | S. cerevisiae deletion strains, locus YMR231W, strain pep5, hits give low values 0.979 | S. cerevisiae deletion strains, locus YMR307W, strain GAS1, hits give low values 0.769 | S. cerevisiae deletion strains, locus YNL067W, strain RPL9B, hits give low values 0.935 | S. cerevisiae deletion strains, locus YNL071W, strain lat1, hits give low values 0.985 | S. cerevisiae deletion strains, locus YNL128W, strain TEP1, hits give low values 0.967 | S. cerevisiae deletion strains, locus YNL153C, strain GIM3, hits give low values 0.961 | S. cerevisiae deletion strains, locus YNL183C, strain NPR1, hits give low values 0.899 | S. cerevisiae deletion strains, locus YNL209W, strain ssb2, hits give low values 0.98 | S. cerevisiae deletion strains, locus YNL233W, strain BNI4, hits give low values 0.917 | S. cerevisiae deletion strains, locus YNL248C, strain rpa49, hits give low values 0.942 | S. cerevisiae deletion strains, locus YNL250W, strain rad50, hits give low values 0.98 | S. cerevisiae deletion strains, locus YNL271C, strain bni1, hits give low values 0.979 | S. cerevisiae deletion strains, locus YNL298W, strain CLA4, hits give low values 0.993 | S. cerevisiae deletion strains, locus YNL322C, strain KRE1 (second series), hits give low values 0.982 | S. cerevisiae deletion strains, locus YNL322C, strain KRE1, hits give low values 0.986 | S. cerevisiae deletion strains, locus YNR049C, strain mso1, hits give low values 0.965 | S. cerevisiae deletion strains, locus YNR052C, strain pop2, hits give low values 0.974 | S. cerevisiae deletion strains, locus YOL006C, strain TOP1, hits give low values 0.771 | S. cerevisiae deletion strains, locus YOL012C, strain htz1 1.53 | S. cerevisiae deletion strains, locus YOL147C, strain pex11, hits give low values 0.969 | S. cerevisiae deletion strains, locus YOR001W, strain rrp6, hits give low values 0.966 | S. cerevisiae deletion strains, locus YOR061W, strain CKA2, hits give low values 0.978 | S. cerevisiae deletion strains, locus YOR069W, strain VPS5, hits give low values 0.98 | S. cerevisiae deletion strains, locus YOR070C, strain gyp1, hits give low values 0.976 | S. cerevisiae deletion strains, locus YOR080W, strain dia2, hits give low values 0.977 | S. cerevisiae deletion strains, locus YOR083W, strain WHI5, hits give low values 0.95 | S. cerevisiae deletion strains, locus YOR106W, strain vam3, hits give low values 0.928 | S. cerevisiae deletion strains, locus YOR136W, strain idh2, hits give low values 0.974 | S. cerevisiae deletion strains, locus YOR144C, strain elg1, hits give low values 0.974 | S. cerevisiae deletion strains, locus YOR184W, strain ser1, hits give low values 0.899 | S. cerevisiae deletion strains, locus YOR231W, strain MKK1, hits give low values 0.978 | S. cerevisiae deletion strains, locus YOR265W, strain rbl2, hits give low values 0.993 | S. cerevisiae deletion strains, locus YOR270C, strain vph1, hits give low values 0.849 | S. cerevisiae deletion strains, locus YOR290C, strain snf2, hits give low values 0.974 | S. cerevisiae deletion strains, locus YOR316C, strain cot1, hits give low values 0.967 | S. cerevisiae deletion strains, locus YPL051W, strain arl3, hits give low values 0.948 | S. cerevisiae deletion strains, locus YPL055C, strain LGE1, hits give low values 0.906 | S. cerevisiae deletion strains, locus YPL078C, strain atp4, hits give low values 0.962 | S. cerevisiae deletion strains, locus YPL106C, strain sse1, hits give low values 0.999 | S. cerevisiae deletion strains, locus YPL240C, strain hsp82, hits give low values 0.991 | S. cerevisiae deletion strains, locus YPL241C, strain CIN2, hits give low values 0.984 | S. cerevisiae deletion strains, locus YPL256C, strain CLN2, hits give low values 0.963 | S. cerevisiae deletion strains, locus YPR119W, strain clb2, hits give low values 0.964 | S. cerevisiae deletion strains, locus YPR141C, strain kar3, hits give low values 0.974 | S. cerevisiae deletion strains, locus YPR167C, strain met16, hits give low values 0.97 | S. cerevisiae deletion strains, strain wtn01, hits give low values 0.924 | S. cerevisiae strains, strain wild type, hits give low values 0.961
active: S. cerevisiae deletion strains, locus YKR001C, strain vps1, hits give low values 0.88 | S. cerevisiae deletion strains, locus YLR268W, strain sec22, hits give low values 0.873 | S. cerevisiae deletion strains, locus YLR418C, strain cdc73, hits give low values 0.772 | S. cerevisiae deletion strains, locus YNL307C, strain MCK1, hits give low values 0.875 | S. cerevisiae deletion strains, locus YPR163C, strain tif3, hits give low values 0.898
